Here are results for 18 compounds from PubChem BioAssay (NCI).

The panel holds about 83,000 compounds, 20% with a hit somewhere; the sample as a whole holds those more often.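 Single-dose data. Exposure time 48 hours. Values below 10 considered active.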 Values without a mark were called inactive. Calls of active or inactive are those of the source.

Common to all, as to experiment: NCI-60 one-dose screen, 48 h (100 = growth as untreated, 0 = no growth, -100 = all killed)
What all share (conditions): 10 µM unless noted

In test [1] the test system is RPMI-8226 leukemia.
The subject of test [2] is OVCAR-8 ovarian.
For test [3], the system named is OVCAR-5 ovarian.
The subject of test [4] is OVCAR-4 ovarian.
Test [5] deals with SK-OV-3 ovarian.
Test [6] concerns IGROV1 ovarian.
Test [7] deals with OVCAR-3 ovarian.
In test [8] the test system is HS 578T breast.
The test system of test [9] is NCI/ADR-RES ovarian.
The subject of test [10] is T-47D breast.
In test [11] the test system is BT-549 breast.
Test [12] concerns MDA-MB-435 melanoma.
The subject of test [13] is SW-620 colon.
In test [14] the test system is MCF7 breast.
In test [15] the test system is HCT-116 colon.
Test [16] deals with HCC-2998 colon.
In test [17] the test system is KM12 colon.

Regarding `O[C@@H]1Cc2ccc3ccccc3c2N[C@H](c2ccoc2)C1`, the growth in test [1] was 103%; in test [2], 101%; in [3], 100%; in test [4], 99.1%; in test [5] it was 102%; in test [6] it was 109%. For the same compound, the growth in [7] was 115%; in test [8] it was 104%; in test [9] it was 103%; in test [10] it was 93.8%; in [11], 106%; in test [12], 107%. For the same compound, the growth in test [13] is 112%; in test [14] it was 94.5%; in test [15], 105%; in [16] it was 113%; in [17], 106%.

For `CC(=O)c1nc2ccccc2n1CCn1cc(CC(N)C(=O)O)c2ccccc21` (stereo unspecified), the growth was 90% in test [1]; 99% in test [2]; 96.9% in [3]; 98.8% in test [4]; 108% in test [5]; 99.1% in [6]. The growth in test [7] is 108%; in test [8], 109%; in test [9], 97.5%; in [10] it was 106%; in test [11], 105%; in test [12] it was 101%. Further, the growth in test [13] was 114%; in [14] it was 75.3%; in test [15], 106%; in test [16], 102%; in [17] it was 104%.

Consider `O=C1CN(CO)C(=O)CN1CO`, for which the growth in test [1] was 103%; in test [2], 99.7%; in [3] it was 94.6%; in test [4], 111%; in test [5], 111%; in test [6], 105%. Moreover, the growth in test [7] was 113%; in test [8], 101%; in test [9], 103%; in [10], 107%; in [11], 113%; in [12], 103%. Further, the growth in test [13] is 95.9%; in [14] it was 101%; in [15] it was 103%; in test [16] it was 104%; in [17], 105%.

Consider `O=[N+]([O-])c1ccc(Oc2cccc(C(F)(F)F)c2)c([N+](=O)[O-])c1`, for which the growth in test [1] was 79.3%; in [2], 12.7%; in [3] it was 68.1%; in test [4], 98.2%; in [5], 44.5%; in test [6], 12.3%. In addition, the growth is 44.9% in test [7]; 105% in test [8]; 29.1% in [9]; 48% in test [10]; 3.1% (active) in [11]; -16.6% (active) in test [12]. In addition, the growth in test [13] was 13.5%; in [14], 112%; in test [15] it was 3.46% (active); in test [16] it was 92.5%; in test [17] it was 86.2%.

Take `CCN1C(=O)c2ccc3c4c(ccc(c24)C1=O)C(=O)N(CCCNCc1ccccc1OC)C3=O`: the growth was -23% (active) in [1]; -22.9% (active) in [2]; -90.6% (active) in test [3]; -60.3% (active) in [4]; 11.1% in test [5]; -63% (active) in test [6]. Moreover, the growth was -20.1% (active) in [7]; -31.2% (active) in test [8]; 4.44% (active) in [9]; -50.5% (active) in test [10]; -75.9% (active) in test [11]; -80.3% (active) in [12]. The growth in [13] is -57.4% (active); in test [14] it was -25.5% (active); in [15], -79% (active); in test [16] it was -82.6% (active); in test [17], -35.1% (active).

With `O=C(C(Br)Br)C(Br)C(Br)c1ccccc1` (stereo unspecified), the growth in test [1] was 78.1%; in test [2], 88%; in [3] it was 108%; in [4] it was 43.1%; in [5], 116%; in test [6], 84.3%. Also, the growth is 1.96% (active) in test [7]; 104% in [8]; 94.5% in test [9]; 49.7% in test [10]; 95.8% in [11]; 82.3% in test [12]. Further, the growth in test [13] is -46.9% (active); in test [14] it was 69.7%; in [15], 24.7%; in test [16], 112%; in test [17], 102%.

Take `N=C(N)/N=C(\CCc1nc2ccccc2[nH]1)c1nc2ccccc2[nH]1`: the growth is 105% in [1]; 105% in test [2]; 90% in test [3]; 107% in test [4]; 108% in test [5]; 114% in test [6]. Also, the growth in [7] is 109%; in [8], 99.4%; in test [9] it was 93.4%; in test [10], 99.7%; in [11], 104%; in test [12], 109%. In addition, the growth is 104% in test [13]; 86.3% in [14]; 102% in [15]; 100% in test [16]; 103% in test [17].

As to `C=C(C[C@](O)(C(=O)/C=C/c1ccc(Cl)cc1)C(=O)OC)c1ccccc1`, the growth is -20.3% (active) in [1]; 50.2% in test [2]; 105% in test [3]; 84.4% in [4]; 95.7% in test [5]; 81.2% in test [6]. Further, the growth is 61.7% in [7]; 104% in test [8]; 59.2% in test [9]; 36.2% in [10]; 79.5% in test [11]; 66.5% in [12]. In addition, the growth was 30.3% in [13]; 5.85% (active) in [14]; 34.9% in test [15]; 41.9% in [16]; 15.3% in test [17].

Take `CN(CC(=O)Nc1nc2ccccc2[nH]1)S(=O)(=O)c1ccc(Cl)cc1`: the growth in test [1] was 57.5%; in [2], 95.2%; in test [3], 96.4%; in test [4] it was 93.6%; in [5], 96.5%; in test [6] it was -28.9% (active). Further, the growth in [7] was 91%; in [8], 87.2%; in test [9], 88.3%; in test [10], 77%; in [11], 99.2%; in test [12], 91.2%. In addition, the growth in test [13] is 67.5%; in test [14] it was 40.9%; in test [15], 72.8%; in test [16] it was 91.3%; in test [17], 105%.

Consider `OCCOc1c(Cl)cc(Cl)cc1Cl`, for which the growth in test [1] was 119%; in test [2], 104%; in test [3], 92.6%; in [4], 98.1%; in [5], 106%; in [6] it was 115%. Further, the growth in [7] is 118%; in test [8] it was 98.4%; in test [9], 102%; in test [10], 109%; in test [11], 109%; in [12], 103%. The growth is 98.7% in test [13]; 89% in [14]; 109% in test [15]; 110% in [16]; 115% in [17].

On to `C[N+]1(CCc2ccccc2)CCC(CCC2CC[N+](C)(CCc3ccccc3)CC2)CC1` (stereo unspecified), for which the growth is 126% in test [1]; 97% in [2]; 104% in [3]; 103% in test [4]; 107% in test [5]; 105% in test [6]. Moreover, the growth is 107% in [7]; 103% in test [8]; 105% in test [9]; 102% in [10]; 106% in test [11]; 104% in test [12]. The growth in test [13] is 98.8%; in test [14], 98.6%; in test [15], 95.1%; in test [16] it was 101%; in [17], 111%.

On to `COc1cc(/C=C/C(=O)N2CCN(C(=O)/C=C/c3ccccc3)CC2)cc(OC)c1OC`, for which the growth in test [1] is 95.5%; in test [2], 98.1%; in test [3] it was 117%; in test [4], 97.1%; in [5], 122%; in test [6], 115%. Also, the growth in test [7] is 120%; in test [8], 113%; in test [9] it was 108%; in test [10], 110%; in test [11] it was 104%; in test [12], 111%. Further, the growth was 109% in test [13]; 110% in [14]; 105% in test [15]; 102% in test [16]; 118% in test [17].

Turning to `CC(C)[C@H]1CC[C@H]2[C@@H](CC[C@H]3[C@](C)(CN)CCC[C@]23C)C1`, the growth in test [1] is 21.6%; in test [2] it was 97.9%; in test [3], 74.7%; in [4], 67.6%; in [5], 111%; in test [6], 92.6%. Also, the growth is 22.7% in test [7]; 94.6% in test [8]; 89.5% in test [9]; 64% in [10]; 99.4% in test [11]; 1.77% (active) in test [12]. Also, the growth in test [13] was -12.2% (active); in test [14], -55.8% (active); in test [15] it was 5.32% (active); in [16], 29.3%; in test [17], 36.7%.

For `O=[N+]([O-])c1ccc2c(c1)S(=O)c1cc([N+](=O)[O-])ccc1N2`, the growth is 103% in test [1]; 101% in [2]; 95.3% in test [3]; 100% in test [4]; 103% in test [5]; 117% in test [6]. Further, the growth in test [7] was 113%; in [8] it was 99.7%; in test [9], 102%; in test [10], 96.6%; in test [11], 102%; in [12], 106%. Further, the growth in test [13] was 95.8%; in test [14], 99.2%; in test [15], 94%; in test [16] it was 104%; in test [17], 102%.

For the compound `O=C(CCc1nnc(Cn2ccnc2)o1)c1nc2ccccc2[nH]1`, the growth was 117% in [1]; 105% in test [2]; 103% in [3]; 107% in test [4]; 108% in [5]; 106% in test [6]. Besides, the growth in [7] is 118%; in [8], 112%; in [9], 99.8%; in test [10], 102%; in test [11] it was 114%; in [12] it was 111%. Moreover, the growth was 109% in [13]; 106% in test [14]; 106% in test [15]; 108% in test [16]; 111% in test [17].

Take `CCOc1nc(-c2ccccc2)cc2c(O)c(-c3nnco3)[nH]c(=O)c12`: the growth is 48.3% in test [1]; 30.6% in test [2]; 101% in [3]; 51.5% in [4]; 59.3% in test [5]; 36.7% in test [6]. The growth in test [7] is 27.8%; in test [8], 68%; in [9], 25.5%; in [10], 2.73% (active); in test [11], 41.6%; in test [12] it was 63.8%. Further, the growth in test [13] is 32.2%; in test [14] it was 23.3%; in [15], 39.7%; in [16] it was 61.5%; in [17], 48.9%.

For `CN1CCN(Cc2ccc(NC(=O)c3[nH]ncc3Nc3ccnc4ccnn34)cc2)CC1`, the growth is 111% in [1]; 61.8% in [2]; 94% in [3]; 62.1% in test [4]; 29.1% in test [5]; 58.3% in test [6]. For the same compound, the growth in test [7] is 53.7%; in test [8], 63%; in test [9] it was 107%; in test [10], 63.2%; in test [11], 74.1%; in test [12], 56.1%. The growth was 70.1% in [13]; 35.9% in test [14]; 33.7% in test [15]; 68.7% in test [16]; 32.7% in [17].

As for `c1coc([C@@H]2C[C@@H]3Cc4ccc5ccccc5c4N2O3)c1`, the growth was 97.3% in test [1]; 99.4% in test [2]; 90.8% in test [3]; 92.4% in [4]; 103% in test [5]; 113% in test [6]. For the same compound, the growth in [7] is 114%; in [8], 110%; in test [9] it was 99.8%; in test [10], 104%; in [11] it was 105%; in [12] it was 103%. Further, the growth in test [13] is 103%; in test [14], 84.6%; in test [15] it was 99.2%; in test [16], 107%; in test [17] it was 107%.
